According to publication PMC5540273 (PLoS ONE, 2017):
Where “and” joins values, the source holds several entries; their conditions need not be identical. Equal values may be shown once. Read-outs that look alike come from different tables or passages of the source.

Legend:
[1] = test system: PIK3CD; settings: concentration: 1 μM, replicates: in singlicate, n = 1
[2] = test system: PIK3CG; settings: concentration: 1 μM, replicates: in singlicate, n = 1
[3] = test system: T1, PIK4CB; settings: concentration: 1 μM, replicates: in singlicate, n = 1
T1 construct: gene PI4KB

[4] = test system: PIKFYVE; settings: concentration: 1 μM, replicates: in singlicate, n = 1
[5] = test system: PIM1; settings: concentration: 1 μM, replicates: in singlicate, n = 1
[6] = test system: PIM2; settings: concentration: 1 μM, replicates: in singlicate, n = 1
[7] = test system: PIM3; settings: concentration: 1 μM, replicates: in singlicate; n = 1
[8] = test system: PIP5K1A; settings: concentration: 1 μM, replicates: in singlicate; n = 1
[9] = test system: PIP5K1C; settings: concentration: 1 μM, replicates: in singlicate, n = 1
[10] = test system: PIP5K2B; settings: concentration: 1 μM, replicates: in singlicate; n = 1
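Also: KINOMEscan kinase panel screen.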

Structure (SMILES)	%Inh [1] [%]	%Inh [2] [%]	%Inh [3] [%]	%Inh [4] [%]	%Inh [5] [%]	%Inh [6] [%]	%Inh [7] [%]	%Inh [8] [%]	%Inh [9] [%]	%Inh [10] [%]	%Inh ([1]; 1 µM)	%Inh ([2]; 1 µM)	%Inh ([3]; 1 µM)	%Inh ([4]; 1 µM)	%Inh ([5]; 1 µM)	%Inh ([6]; 1 µM)	%Inh ([9]; 1 µM)
FC(F)(F)c1ccc(-c2cc(-c3c[nH]nc3-c3ccccn3)ccn2)cc1 [GW599550]	0	1	0	22	19	0	51	18	74	17							
N#Cc1ccc(Oc2ccc(Nc3ncnc4cc[nH]c34)cc2Cl)cc1	36	0	0	7	20	6	29	0	0	11							
COC(=O)c1c(-c2ccccc2)c2cc(Cl)ccc2c(=O)n1Cc1ccc(S(C)(=O)=O)cc1	34	25	46	0	1	16	2	16	0	49							
CCc1nc(-c2cccc(N(C)S(=O)(=O)c3ccccc3)c2)c(-c2ccnc(Nc3ccc(N4CCN(C(C)=O)CC4)nc3)n2)s1 [GSK1645895]	0	4	10	0	17	0	11	0	0	0							
CC(C)(C)OC(=O)NC1CCCN(c2cc(-c3ccc4c(N)n[nH]c4c3)nc(N)n2)C1 (stereo not shown) [GSK2286096]	0	19	1	0	9	0	5	0	7	19							
CS(=O)(=O)CCNCc1ccc(-c2ccc3ncnc(Nc4ccc(OCc5ccccc5)c(Cl)c4)c3c2)o1.Cl [GW574783]	0	0	8	23	0	5	0	32	62	0							
Fc1cccc(COc2ccc(Nc3ncnc4nn5ccccc5c34)cc2Cl)c1 [GW689066]	0	0	0	0	0	0	0	40	43	7							
O=C(CCO)NCCn1ccc2ncnc(Nc3ccc(Oc4cccc(C(F)(F)F)c4)c(Cl)c3)c21	0	0	0	34	0	0	0	0	41	5							
CN1CCC(n2cnc(-c3ccc(F)cc3)c2-c2ccnc(NC3CCNCC3)n2)CC1 [SB-229482]	0	34	31	40	1	0	2	0	0	0							
Cl.c1ccc(Cn2ncc3cc(Nc4ncnc5ccccc45)ccc32)cc1 [GW273749]	0	3	0	0	0	0	1	0	11	10							
Clc1cc(Nc2ncnc3cc[nH]c23)ccc1OCc1ccccn1	25	4	34	0	5	10	22	30	0	0							
O=C(Nc1ccccc1)Nc1ccc(Oc2ccc3nccn3n2)cc1	0	0	0	5	0	6	0	4	25	7							
CNc1nccc(-c2c(-c3ccc(F)cc3)ncn2C2CCN(C)CC2)n1 [SB-222903]	0	0	0	9	1	0	0	36	0	0							
CCC(CC)(CC)n1cnc2c(N)ncnc21 [SKF-97620]	22	5	40	33	0	6	5	30	9	0							
FC(F)(F)c1cc(Nc2nccc(-c3c(-c4ccc(Cl)cc4)nn4ncccc34)n2)ccc1Cl [GW829351]	0	0	0	16	0	0	0	10	0	0							
Cn1ccc2ncnc(Nc3ccc(Oc4cccc(Cl)c4)c(Cl)c3)c21	8	8	0	0	8	17	22	0	0	54							
Nc1nc(-c2cccnc2)c(-c2ccnc3ccccc23)s1 [GW684083]	0	0	0	12	0	0	0	25	58	0							

Structure (SMILES)	%Inh [1] [%]	%Inh [2] [%]	%Inh [3] [%]	%Inh [4] [%]	%Inh [5] [%]	%Inh [6] [%]	%Inh [7] [%]	%Inh [8] [%]	%Inh [9] [%]	%Inh [10] [%]	%Inh ([1]; 1 µM)	%Inh ([2]; 1 µM)	%Inh ([3]; 1 µM)	%Inh ([4]; 1 µM)	%Inh ([5]; 1 µM)	%Inh ([6]; 1 µM)	%Inh ([9]; 1 µM)
COc1ccc(-c2nc3n(c2-c2ccncc2)CCC3)cc1 [SKF-104493]							0	27		0	5% and 25%	11% and 1%	0% and 10%	11% and 0%	0% and 50%	2% and 0%	25% and 5%
CCn1c(-c2ccncc2)nc2cnccc21 [SB-735216]	0	14	21	0	0	0	21	28	0	23							
CC(=O)Nc1n[nH]c2ncc(-c3ccccc3)cc12 [SB-548492]	0	26	44	0	7	0	14	10	0	8							
Fc1ccc(-c2ncn(CCCNCc3ccccc3)c2-c2ccncc2)cc1	3	4	24	2	10	23	28	0	0	12							
C[C@@H]1CCN(C(=O)CO)C[C@@H]1N(C)c1ncnc2[nH]ccc12	5	0	0	48	0	0	0	16	0	0							
O=C(Nc1n[nH]c2nc(-c3ccco3)c(Br)cc12)c1ccc(CN2CCCC2)cc1.O=C(O)[C@H](O)[C@@H](O)C(=O)O [SB-742352]	0	5	40	0	0	0	0	0	0	0							
COc1ccc(NC(=O)Nc2ccc(C)c(-c3ccc(C(=O)Nc4ccncc4)cc3)c2)cc1 [GSK1398475]	0	0	0	0	0	0	3	0	17	0							
Cc1cccc(-c2nc(Nc3ccc4[nH]nnc4c3)c3ccccc3n2)n1 [GW867587]	0	0	0	13	17	0	2	27	0	0							
Fc1ccc(Nc2nccc(-c3c(-c4ccc(Cl)cc4)nn4ncccc34)n2)cc1F [GW829058]	54	18	32	20	31	11	24	13	54	14							
CN1c2ccc(-c3ccc(C(=O)NCCO)cc3)cc2-c2[nH]ncc2S1(=O)=O	10	0	0	0	10	5	24	0	41	0							
Nc1n[nH]c2nnc(-c3ccccc3)cc12 [SB-517389]	0	0	8	0	8	0	0	0	0	18							
Clc1cccc(-c2nc(Nc3ccncc3)c3ccccc3n2)c1 [GW873004]	0	0	0	61	4	11	0	22	33	0							
Cn1cc(-c2ccc3c(c2)CCN3C(=O)Cc2cccc(C(F)(F)F)c2)c2c(N)ncnc21 [GSK2606414]	0	0	6	0	0	0	0	0	0	0							
CS(=O)(=O)CCNCc1nc(-c2ccc3ncnc(Nc4ccc(OCc5cccc(F)c5)c(Cl)c4)c3c2)cs1.Cl [GW583340]	29	0	26	0	20	0	8	1	38	0							
COc1cc2c(Nc3cccc(NC(=O)c4ccccc4)c3)ncnc2cc1OCCCN1CCOCC1 [GSK223810]	0	0	0	0	0	0	5	0	26	2							
Cl.O=S(=O)(c1cccc(F)c1)c1ccc(Nc2ncnc3cc(Br)sc23)cc1Cl [GSK306886]	21	5	6	0	14	0	0	9	70	3							
Clc1ccc(-c2cc(-c3c[nH]nc3-c3ccccn3)ccn2)cc1 [GW681251]	0	0	4	0	0	30	0	16	79	22							
